Data on 33 molecules can be found in the supplement of paper PMC13380429.

The subject of assay [1] is Vero E6 infected with SARS-CoV-2. The assay can be described thus: morphology score (similarity to uninfected cells); higher = more like uninfected cells. The settings on record: 24 h.
Assay [2] shares this test system. The assay can be described thus: SARS-CoV-2 infection rate relative to infected DMSO; higher = more infection, active = 60 or less. The settings on record: 24 h.

Regarding `Nc1nc(=O)[nH]cc1F` [flucytosine] (10 µM), in assay [1], the morphology score is -0.016. In addition, the SARS-CoV-2 infection rate in assay [2] is 107% (inactive).
On the same counts, the results for `CCN1/C(=C/C(C)=O)Sc2ccc(OC)cc21` (10 µM) are -0.0524 and 108% (inactive).
On the same counts, the results for `O=S(=O)(/N=C/c1c(O)ccc2ccccc12)c1cccs1` (10 µM) are 0.103 and 98.5% (inactive).
Consider `CN(C)CCN(C)CCc1ccc(Cl)c(Cl)c1` (10 µM), for which the morphology score in assay [1] was found to be 0.208. The SARS-CoV-2 infection rate in assay [2] was 82.5% (inactive).
Taken in the same sequence, the figures for `O=[N+]([O-])c1nccn1CC(O)CN1CCCCC1` (stereo unspecified) [pimonidazole] (10 µM) were 0.0622 and 108% (inactive).
`Oc1cc(Cl)ccc1Oc1ccc(Cl)cc1Cl` [triclosan] (10 µM) yielded a morphology score in assay [1] of 0.237. For the same molecule, the SARS-CoV-2 infection rate in assay [2] was 95% (inactive).
On the same counts, the results for `CC(N)C12CC3CC(CC(C3)C1)C2` (stereo unspecified) [rimantadine] (10 µM) are 0.136 and 102% (inactive).
Turning to `Clc1ccccc1C(c1ccccc1)(c1ccccc1)n1cccn1` (10 µM), the morphology score in assay [1] turned out to be 0.0967. For the same molecule, in assay [2], the SARS-CoV-2 infection rate is 100% (inactive).
On the same counts, the results for `Fc1ccc(-c2nc3n(c2-c2ccncc2)CCS3)cc1` (10 µM) are 0.209 and 94% (inactive).
On the same counts, the results for `COC(=O)c1cc(OC)c2c(c1-c1c(C(=O)OC)cc(OC)c3c1OCO3)OCO2` [bifendate] (10 µM) are 0.0714 and 108% (inactive).
Taken in the same sequence, the figures for `O=C1NCCN1c1ncc([N+](=O)[O-])s1` [niridazole] (10 µM) were 0.233 and 95% (inactive).
In assay [1], `CN(c1ccc(NC(=O)Nc2ccccc2)cc1)S(=O)(=O)c1cnn(-c2ccc(F)cc2)c1` (10 µM) showed a morphology score of 0.268. In addition, the SARS-CoV-2 infection rate in assay [2] was 83.5% (inactive).
For the molecule `c1ccc2nc(N3CCNCC3)ccc2c1` [quipazine] (10 µM), the morphology score in assay [1] was 0.118. Moreover, the SARS-CoV-2 infection rate in assay [2] was 104% (inactive).
Consider `CNCCCN1c2ccccc2CCc2ccccc21` [desipramine] (10 µM), for which, in assay [1], the morphology score is 0.212. Further, the SARS-CoV-2 infection rate in assay [2] is 81% (inactive).
On the same counts, the results for `Oc1cc(O)cc(O)c1` [phloroglucin] (10 µM) are -0.0825 and 114% (inactive).
On the same counts, the results for `C[C@H](Cc1ccc2c(c1)OC(C(=O)O)(C(=O)O)O2)NC[C@H](O)c1cccc(Cl)c1` (10 µM) are 0.159 and 93.5% (inactive).
Taken in the same sequence, the figures for `CN(C)c1cccc(Oc2cnc(Nc3cccc(O)c3)nc2)c1` (10 µM) were 0.0803 and 109% (inactive).
For the molecule `CC(=O)N[C@@H](CS)C(=O)O` [acetylcysteine] (10 µM), the morphology score in assay [1] came out at 0.183. In addition, the SARS-CoV-2 infection rate in assay [2] is 95.5% (inactive).
In turn, `Cc1cc(Cl)ccc1OCCCC(=O)NO` [droxinostat] (10 µM) displayed a morphology score in assay [1] of 0.199. The SARS-CoV-2 infection rate in assay [2] was 90% (inactive).
On the same counts, the results for `CC#CCn1c(N2CCC[C@@H](N)C2)nc2c1c(=O)n(Cc1nc(C)c3ccccc3n1)c(=O)n2C` [linagliptin] (10 µM) are -0.0102 and 110% (inactive).
In the case of `O=c1ccc2cc3ccoc3cc2o1` [psoralen] (10 µM), the morphology score in assay [1] is -0.0337. The SARS-CoV-2 infection rate in assay [2] was 108% (inactive).
On the same counts, the results for `CC(C)CCC[C@@H](C)[C@H]1CC[C@H]2[C@@H]3CCC4=CC(=NO)CC[C@]4(C)[C@H]3CC[C@]12C` [olesoxime] (10 µM) are -0.0917 and 106% (inactive).
On the same counts, the results for `CCCCCCCCCCCCCCCC[N+](C)(C)C` [cetrimonium] (0.833333 µM) are -0.199 and 114% (inactive).
Taken in the same sequence, the figures for `C[C@@H]1NC(C)(C)CO[C@@]1(O)c1cccc(Cl)c1` [radafaxine] (10 µM) were -0.0433 and 110% (inactive).
The molecule `CC1(C)Oc2ccc(C#N)cc2[C@H](N(Cc2ncc[nH]2)c2ccc(Cl)cc2)[C@H]1O` (10 µM) showed a morphology score in assay [1] of 0.455. In addition, the SARS-CoV-2 infection rate in assay [2] was 81% (inactive).
Taken in the same sequence, the figures for `N#CSc1cc(SC#N)c(N)nc1N` (0.833333 µM) were 0.125 and 98.5% (inactive).
With `Cc1ccc(NC(=O)Nc2cc(C(F)(F)F)ccc2F)cc1Nc1ccc2c(c1)NC(=O)/C2=C\c1ccc[nH]1` (10 µM), in assay [1], the morphology score came to 0.567. Also, the SARS-CoV-2 infection rate in assay [2] was 51.5% (active).
On the same counts, the results for `CCN(CC)CCCCNc1ncc2cc(-c3cc(OC)cc(OC)c3)c(NC(=O)NC(C)(C)C)nc2n1` (0.833333 µM) are 0.13 and 107% (inactive).
Taken in the same sequence, the figures for `CC1OC2(CS1)CN1CCC2CC1` (stereo unspecified) [cevimeline] (10 µM) were 0.0787 and 98% (inactive).
On the same counts, the results for `COc1ccc(-c2ccc3ncc4c(c3c2)n(-c2ccc(N3CCNCC3)c(C(F)(F)F)c2)c(=O)n4C)cn1` (0.833333 µM) are 0.115 and 104% (inactive).
For `Cc1ccccc1CN1C(=O)C2=C(CCN(Cc3ccccc3)C2)N2CCN=C12` (0.833333 µM), in assay [1], the morphology score is -0.16. Besides, the SARS-CoV-2 infection rate in assay [2] is 82% (inactive).
`CC(C)[C@@H](C)/C=C/[C@@H](C)[C@H]1CC[C@H]2/C(=C/C=C3\C[C@@H](O)CC[C@@H]3C)CCC[C@]12C` [dihydrotachysterol] (10 µM): the morphology score in assay [1] worked out at 0.121. In addition, the SARS-CoV-2 infection rate in assay [2] was 106% (inactive).
Taken in the same sequence, the figures for `COc1ccnc(C[S+]([O-])c2nc3cc(OC(F)F)ccc3[nH]2)c1OC` (stereo unspecified) [pantoprazole] (10 µM) were -0.142 and 104% (inactive).
